For 69 sequences, z-score results are on record in PubChem BioAssay AID1508600 (Functional Genomics Laboratory (NCATS/FGL), 2020).

Screen size: about 53,000 sequences; about 3,700 (7%) were called active. This is one part of a sample in which actives are shown more often than they occur. Values without a mark were called inactive.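 How the source made its calls: active means gene knockdowns whose robust z-score for IL-1 alpha signal is at least 2 or at most -2, so actives lie on both sides; inactive means the rest.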

This assay in a line: Components of the Cytosolic LPS Sensing Pathway: Gene Identification via Genome-wide siRNA Screen. To be noted: RAW264.7 macrophages, IL-1a HTRF, actives lie on both sides, screened at 100 nM (by protocol), cells primed 5 h with Pam3CSK4 first. The source says: Non-canonical inflammasome activation by cytosolic LPS is a critical component of the host response to Gram-negative bacterial infection, however we lack a comprehensive understanding of the cellular processes that control this pathway. Here we describe a genome-wide siRNA screen to identify genes regulating the mouse macrophage IL-1 alpha response to cytosolic LPS.
RAW264.7 cells were maintained in complete DMEM media, comprising DMEM with 4.5 g/L glucose, 10% FBS (Gemini Bio-Products, West Sacramento, CA), 2 mM Glutamine (Lonza) and 20 mM HEPES (Lonza), hereafter complete DMEM.
The RNAi screen was conducted in 384-well format using the Ambion Silencer Mouse Genome siRNA Library (#4391425), which consists of three unique, nonoverlapping, nonpooled siRNAs for each of 17,000 gene targets. siRNA reagents ([…]) were stamped into 384-well white flat-bottom microplates (Corning, 3570) using a Velocity11 VPrep liquid handling system (Agilent) integrated into a BioCel robotic platform (Agilent) in columns 1-22, leaving columns 23-24 empty for negative (Ambion, Negative control #1) and positive (mouse Casp4) controls, respectively. The median value of each plate's negative control column was used to normalize sample wells, and the positive control was used to assess transfection efficiency and assay performance.
Lipofectamine RNAiMAX Transfection Reagent ([…]; Invitrogen) was added in […] serum-free, antibiotic-free media to plate wells using a Thermo Scientific Matrix WellMate and Microplate Stacker. Plates were incubated for 45 min at room temperature to allow for the sufficient formation of siRNA-lipid complexes. Cells were seeded at a density of 1x10^4 cells per well in 20 microL media containing 20% (vol/vol) FBS without antibiotics. The final concentration of siRNA in each well was 100 nM. Cells were cultured for 48h at 37 degrees C in 5% CO2 before addition of […] of TLR ligand Pam3CSK4 for 5 hours. The medium was then removed, replaced with […] growth media and cell were transfected with […] of LipidA and TransIT-TKO (Mirus) for 24 hour. At the end of the LipidA treatment, […] of supernatant was transferred to a 384 Greiner Bio-one non-binding low volume plate and […] of IL-1a HTRF reagent (Cisbio, 62MIL1APEH) was added and incubated at room temperature overnight. The plates were read on an EnVision plate reader (PerkinElmer). Cell viability was measured by adding 20ul Cell Titer Glo to the original plate and running a luminescence read on the EnVision. The quantified IL-1a signal for each siRNA gene-targeted well was divided by the median of the negative control wells and multiplied by 100 to achieve a negative control normalized value for each well/siRNA. This normalized value was then used to generate a robust z-score by first taking the log of each value and then by subtracting the median and dividing by the […].
On the technique in general: In TR-FRET formats the signal depends on donor and acceptor labels being close together.
As for GGAAUGGUAUCAGACUUCUTT against Tarm1, the z-score was 1.54.
The figure for GGAUUUUGCACUAUAACAATT against Zmat3 is 3.83 (active).
The figure for UGUAUCUUUCUGUAGUUCUTT against Taar7e is 0.195; for GGGUUAAACCACAUAUCCATT against Spata9 it is -1.06.
In the case of GGAGGACCAAGAGGACAUUTT against Tbl3, the z-score was 0.468.
The figure for GCUCUUGUUAUUUACGUCGTT against Lgi1 is 0.478; for CCUAAAGACGUGCAAUAUGTT against Zfp287 it is 0.526; for GGCAGGAGAAAGGCCUUUUTT against Olfr535 it is 0.123.
The figure for GGCUUACUUGAAGCAUUUATT against Plcb4 is 2.13 (active).
For the sequence CGUGUGUUCCGGAAACAGATT against Tnfrsf11b, the z-score was -0.188.
GCUCUCAUUAGCAUUAUCGTT against Gria1: the z-score was 0.21.
Turning to GGUGUUUUCUGUGUAACCATT against Tlx1, the z-score was -0.843.
The figure for CCAAUUACGGAGAUUGGAATT against Tspan6 is -0.803; for GCCGUGCAAAGUUUAUUCATT against Nme8 it is 1.06; for CCCGGUUGUCUGGAUAUGATT against Map3k3 it is -2.39 (active).
The figure for CCUGCUAAGAGAGUACUAUTT against Pglyrp2 is 1.51; for GGCACAUCACUGCUUACCUTT against Rce1 it is -1.73; for GGUCCUAACAUCCAGAGUGTT against Zfp438 it is -1.06.
The figure for GGUGCUAGUGGUGACCAUGTT against Pign is 2.2 (active); for GCCAACAAUAUAAUUCAAGTT against Abca5 it is 1.64; for CGGGUAAUAUUCUUUUCAATT against Rex2 it is 1.76.
As to GGAACCAGUUUAAAUGAUUTT against Marchf7, the z-score is 0.04.
The figure for GGAAUGUACCCAUAAAAGUTT against Nudt19 is 0.988.
The figure for CCAAGUCGUAAUCUAGAAGTT against Scn7a is 0.191; for GCUAGUUAUCUAAUCUCUGTT against Nuak1 it is 2.79 (active); for GCAAUUCAGGUUUACUACATT against Fgg it is 0.00733.
The figure for CCAAUAAAAGUGCACACCUTT against Actb is 2 (active); for GGCCAUCACUAAAUAAUGGTT against Ctdspl2 it is -0.123; for GGAAGCAUGUGAGAGAAAATT against C130026I21Rik it is -1.03.
GCUACAGCAGACAUAGAAATT against Sparcl1: the z-score was 0.0109.
The figure for GCAUGGAACAAGGUUGCUCTT against Pa2g4 is 1.84.
Regarding GGCCAAUUUCUUCACUUCUTT against Ints11, the z-score was -0.809.
The figure for GGUGAAUUCAACUCUCUAATT against Decr1 is 2.43 (active); for GCUGGGCUACAAUACAUAUTT against Fgf3 it is -0.0573.
The figure for GCCAGUGGUAUCUGGAAGUTT against Brca2 is 0.0865; for GGUGGUGAAUAUGAUGAUATT against Tsr1 it is -0.712; for AAUCUUGAGAGAUUUCUCCTT against Scd2 it is -0.047.
The figure for GGCAAUAGCUACACCUUCATT against Csf1r is 1.9; for “GCGCAGGUUGGAUGAAUGUTT against Psme3” it is -0.433; for GGAGUUUGCCAGUCAGAUCTT against Ralgps1 it is -2.11 (active).
In the case of GUGCUCUAUGUCUUCACUGTT against Ltb4r2, the z-score is -1.
The figure for CCCUAUUAGUGGAAGCAUGTT against Zfp738 is -1.94; for GGCUUACCUGGUCUACUCCTT against Wnt8b it is -0.95.
The figure for AACAGAUCUUCUCUGGUCCTT against Klra15 is -2.47 (active).
The figure for CGUAAAUUCACCAAGGAGCTT against Slc19a1 is -0.805.
As for GCUAGAUCCAUCCAUAUAGTT against Misp, the z-score was -1.26.
On to GGUGGAGAAGCAGAUGCUUTT against Nek2, for which the z-score is 2.25 (active).
The figure for GCAAGACUGAAAAUCCUGATT against Timm8a2 is -1.2; for GGUGUCUGAUUCUAACAUATT against Catsper4 it is 0.589; for GGAGAAAUUCAAAAGGAAUTT against Ms4a6d it is -0.764.
Consider GGUGCUAAUGACCUUUGAATT against Dbp, for which the z-score is -1.5.
The figure for GCCAAACGUGGGUUUGAUATT against Ccna1 is 4.74 (active).
The figure for CCUAGAAGCUAAUUACCAATT against Saa4 is -0.946; for CCCAAGAGUGUUUGAGAACTT against Zbtb43 it is 0.213.
The figure for GGAAGAAGUUGGAGAUGUUTT against Hsd17b11 is -0.629; for GCUAGUUAAUGGUAACAUATT against Sult1d1 it is -1.68.
Regarding GGUUUUCUUUUCUUCUGCCTT against Aar2, the z-score is -1.11.
The figure for GCACUUAGACUAUUCCAGGTT against Tph2 is -0.118.
The figure for GGACAAUGUUGAAUCCUGUTT against Rrp15 is -0.155; for GCUAGAAAGGACUUCGUGGTT against Pla2g4f it is -2.36 (active); for GGGCAAUCGACUGAGAAUUTT against Lingo4 it is -0.0246.
The figure for CGAAAACAGUACGAUGCUUTT against Dnajb11 is 1.03.
In the case of GGUUUGAGUGGAAAAUUCATT against Csn1s2b, the z-score was 0.904.
The figure for GCUACUCCUUAGAACACGGTT against Spry1 is 0.839.
The figure for CCGAGUUUGGGAAUAACUUTT against Cacna1a is 1.45; for CGAAUGCUUAUUUAGGUUGTT against Kpna4 it is -0.387; for GGUGUACUGAUUUUGAAGATT against Msh3 it is 0.858.
The figure for GCCACGGCCAGUAAAACAUTT against Cdcp1 is 0.335; for CCUCAGAACAAAUGAAAAUTT against Nlk it is -0.62.
